Source: PubChem (several laboratories)
A selection: hits, their analogues and other compounds. The true share with any hit is near 2.8%.
proKLK7 act = proKLK7 zymogen activators, primary screen, biochemical, fluorescence intensity; Kallikrein-7 (Homo sapiens), P49862; purified proKLK7, EDANS-DABCYL substrate fluorescence; 100% is mature enzyme control, 0% vehicle; activation, % at 7 µM; 0.9% of 370,000 active; AID 652039, 2013;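 active = activation above the mean of all tested compounds plus 3 SD, computed per campaign excluding outliers beyond control limits, cut at about 13% in these data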
Rev-erbA mod = modulators of Rev-erb alpha DNA binding, primary screen, biochemical, FITC-DNA, fluorescence polarization, uHTS; activity, % at 10 µM; Rev-erbα–FITC-DNA binding, 90 min; AID 1259318, 2017; Nuclear receptor subfamily 1 group D member 1 (Homo sapiens), P20393; 0.79% of 370,000 active;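 active = activity above about 14%, limit read from the data; passing the limit was not always enough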
PG9 Ab binder = binders of HIV-1 gp120 antibody PG9, primary screen, biochemical, TR-FRET | inhibition, % at 6.7 µM | 0.43% of 360,000 active | TR-FRET gp120-PG9 antibody binding | AID 624416, 2012 | HIV-1 gp120 / PG9 antibody interaction; in the data active = inhibition above about 8.5%
PP5 primary = PP5 phosphatase inhibitors, primary screen, biochemical, fluorescence; Serine/threonine-protein phosphatase 5 (Homo sapiens), P53041; inhibition, % at 6.7 µM; 0.18% of 320,000 active; purified PP5c, OMFP substrate fluorescence; AID 1987, 2009;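 active = inhibition above the campaign's mean inhibition across all tested compounds plus 3 SD, cut at about 9.5% in these data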
Target sequence (P53041 whole entry, looked up): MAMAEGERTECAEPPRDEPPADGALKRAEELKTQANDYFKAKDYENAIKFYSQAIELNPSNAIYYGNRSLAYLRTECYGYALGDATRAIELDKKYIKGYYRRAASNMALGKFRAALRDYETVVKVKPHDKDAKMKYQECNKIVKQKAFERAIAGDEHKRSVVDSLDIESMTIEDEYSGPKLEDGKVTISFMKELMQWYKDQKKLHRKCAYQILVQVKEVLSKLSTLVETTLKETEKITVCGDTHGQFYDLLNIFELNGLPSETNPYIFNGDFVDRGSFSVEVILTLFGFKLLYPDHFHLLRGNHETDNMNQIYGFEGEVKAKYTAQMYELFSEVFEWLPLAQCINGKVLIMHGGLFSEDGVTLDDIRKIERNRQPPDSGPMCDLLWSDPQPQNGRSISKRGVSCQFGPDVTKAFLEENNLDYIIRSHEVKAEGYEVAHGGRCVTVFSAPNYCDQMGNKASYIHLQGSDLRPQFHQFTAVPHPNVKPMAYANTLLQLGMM
JMJD2C inh = inhibitors of GASC-1 histone demethylase, primary screen, biochemical, fluorescence, DELFIA europium; 0.069% of 330,000 active; inhibition, % at 2.35 µM; GST-JMJD2C(1-420) H3K9me3 demethylation; AID 2099, 2009;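 active = more than half of a compound's replicate wells show inhibition beyond 50%, single wells judged on their own value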;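 note: signal counts dimethyl H3K9 product captured on neutravidin plate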
PP1 inh = PP1-alpha phosphatase inhibitors, primary screen, counter-screen for PP5 inhibitor project, biochemical, fluorescence, OMFP substrate, single point. Serine/threonine-protein phosphatase PP1-alpha catalytic subunit (Homo sapiens), P62136. purified PP1alpha. inhibition, % at 6.7 µM. 0.9% of 320,000 active;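 active = inhibition above the mean inhibition of all tested compounds plus 3 SD, computed separately for each screening campaign, cut at about 15% in these data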
NR1D1 mod conf = modulators of Rev-erb alpha DNA binding, confirmation, biochemical, FITC-DNA, fluorescence polarization, single point; 61% of 3,000 active; 90 min; shares compounds with Rev-erbA mod; activation, % at 25 µM;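 active = activation at or above a set limit, or at least 3 SD above the negative control mean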
RORg DNA counter = modulation of RORgamma DNA binding, dose response, counter-screen for Rev-erb alpha modulator project, biochemical, fluorescence polarization, FITC-DNA; shares compounds with Rev-erbA mod; purified RORgamma protein-FITC-DNA binding; AID 1259320, 2017; IC50, µM; 8% of 910 active;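 active = Compounds whose fitted half-maximal concentration for disrupting protein-DNA binding is below 10 micromolar; the record names Rev-erb in its text, so the target is in doubt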
Hits are given with their value; n = inactive; x = no result shown.

SMILES	proKLK7 act	Rev-erbA mod	PG9 Ab binder	PP5 primary	JMJD2C inh	PP1 inh	NR1D1 mod conf	others
COc1ccccc1C(=O)N1CCN(C(=O)[C@@H](Cc2ccccc2)NC(=O)[C@H]2O[C@@H](n3ccc(=O)[nH]c3=O)[C@H](O)[C@@H]2O)CC1	n	n	n	x	x	x	x
O=C(Nc1nnc(-c2ccccc2Cl)s1)c1ccccc1F	n	27	n	x	n	x	n
CC(C)c1ccc(S(=O)(=O)c2cc3cc(Br)ccc3oc2=O)cc1	n	19.4	n	n	n	n	n
CCOc1ccc(C(=O)Nc2sc3c(c2C(=O)OC)CC(C)(C)NC3(C)C)cc1	n	70.2	n	n	n	n	n
CCOC(=O)C(CN1CCCC1)c1ccccc1 (centres undefined)	n	20.9	n	n	n	n	n
O=[N+]([O-])c1ccc(COc2cccc(CO)c2)cc1	n	n	n	x	x	x	x
CCc1nnc(NC(=O)c2oc3ccc(Br)cc3c2C)s1	n	41.5	n	x	n	x	40.5	RORg DNA counter=n
CCCCC1O[C@@H](C)[C@@H]2CN3CCc4c([nH]c5ccccc45)[C@@H]3C[C@@H]2N1C (some centres undefined)	n	n	n	x	x	x	x
COC(=O)[C@]12C[C@H](CC(=O)NCCC(C)C)C(=O)N(Cc3ccc(Cl)cc3Cl)C1=C[C@H](C1CCCC1)O[C@@H]2C	n	n	x	x	x	x	x
Cc1ccc(NS(=O)(=O)c2ccc3c(c2)C(=O)c2ccccc2C3=O)c(C)c1	n	n	n	n	n	n	x
Clc1ccc2nc(-c3ccc(Cl)nc3)[nH]c2c1	n	n	n	n	n	n	x
Cc1ccc(C2C(C(=O)c3cc4ccccc4o3)=C(O)C(=O)N2CCN2CCOCC2)o1 (centres undefined)	n	x	n	n	n	n	x
O=[N+]([O-])c1ccc(N/N=C/c2sc(N3CCOCC3)nc2-c2ccccc2)c(S(=O)(=O)Nc2ccccc2Cl)c1	n	24	n	x	x	x	n
COc1cccc(CNC(=O)[C@H]2CCCN2C(=O)[C@H]2CCCN2C(=O)c2c(F)cccc2F)c1	n	n	n	x	x	x	x
CC(=O)Nc1ccc(NC(=O)c2ccc(COc3ccc4c(C)cc(=O)oc4c3)cc2)cc1	x	x	x	n	n	n	x
COc1ccc(C(=O)N2CCCC(CCC(=O)NCc3ccc(F)c(F)c3)C2)o1 (centres undefined)	n	14.8	n	n	n	n	n
COc1cc(C(=O)Nc2nnc(-c3sccc3C)s2)cc(OC)c1OC	n	93.3	n	n	n	n	117.0	RORg DNA counter=n
CCOc1ccc(CCNC(=O)c2cc(-c3ccccc3)c(N3CCOCC3)s2)cc1	n	91.2	n	n	n	n	80.4	RORg DNA counter=n
C[C@H]1COc2cc(Br)ccc2S(=O)(=O)N1Cc1cn(CC2CCCCC2)nn1	n	n	x	x	x	x	x
CC(C)(C)S(=O)(=O)N1C[C@@H]2CC(=O)C(CCO)=C2[C@H]1CCO	n	n	n	x	x	x	x
COc1ccc(C2Nc3ccc(Br)cc3C(c3ccccc3)N2CC(=O)O)cc1 (centres undefined)	n	17.7	n	n	n	n	n
Cc1ccccc1CS(=O)(=O)Cc1ccc(C(=O)Nc2ccc(F)cc2)o1	n	n	x	x	x	x	x
COc1ccc(CN2CCCC(CO)(Cc3ccc(F)cc3)C2)cc1C (centres undefined)	n	13	n	n	n	n	n
N[C@@H](CSCC(=O)O)C(=O)O	x	n	x	x	x	x	x
NC(=O)CC(NC(=O)Cc1cccc2ccccc12)c1ccc(N2CCC(Cc3ccccc3)CC2)c([N+](=O)[O-])c1 (centres undefined)	n	n	n	n	n	n	x
SMILES	proKLK7 act	Rev-erbA mod	PG9 Ab binder	PP5 primary	JMJD2C inh	PP1 inh	NR1D1 mod conf	others
COc1ccc(-c2cc(C(F)(F)F)n3nc(C(=O)Nc4cc(C)on4)cc3n2)cc1OC	n	34	n	n	n	n	26
CNc1cncc(-c2cc(C)c(O)c(C)c2)n1	n	n	n	x	x	x	x
C[C@@H]1CCN(C2CC2)S(=O)(=O)c2ccc(N3CCC[C@H]3C)cc2O1	n	n	x	x	x	x	x
COc1cc(OC)cc(C(=O)OCc2cc3ccccc3[nH]c2=O)c1	n	56.9	n	n	n	n	50.3	RORg DNA counter=n
C[C@@H]1CCN(C2CC2)S(=O)(=O)c2c(cccc2N2CC[C@H](N(C)C)C2)O1	n	n	x	x	x	x	x
COc1ccc2c(C)cc(SCC(=O)Nc3cccnc3Cl)nc2c1	n	59.2	n	n	n	n	69.0	RORg DNA counter=n
COC(=O)C1=C(C)N(Cc2ccc(C(F)(F)F)cc2)C(=NCc2ccccc2C(F)(F)F)NC1c1ccc(C(F)(F)F)cc1 (centres undefined)	n	n	n	x	x	x	x
O=C(O)CCc1ccc(-c2ccc(Cl)cc2)o1	n	n	n	n	n	n	x
CCC(C)(C)NC(=O)CN(Cc1ccc2c(c1)OCO2)C(=O)CCC(=O)Nc1ccccn1	n	27.2	n	n	n	n	n
COC(=O)c1cc2c(c3c4cc(F)ccc4n(S(=O)(=O)c4cccc(C)c4)c13)C(=O)N(Cc1ccc(C(F)(F)F)cc1)C2	n	n	n	x	x	x	x
O=C(NNc1ccnc2cc(Cl)ccc12)C1CCCCC1	n	n	n	n	n	n	x
O=C(NCc1ccc(Cl)cc1)OCCN1C(=O)CCC12CCC(c1ccccc1)CC2 (centres undefined)	n	n	x	x	x	x	x
Cn1c(=S)[nH]c2scc(-c3cccs3)c2c1=O	n	n	n	x	n	x	x
Cc1c(N=C2N=C(NC(=O)c3ccc(F)cc3)c3ccccc32)c(=O)n(-c2ccccc2)n1C	n	92.1	n	n	n	n	50.8
